# Measured values reported in article PMC7862700, “An all-to-all approach to the identification of sequence-specific readers for epigenetic DNA modifications on cytosine”.
# Experiments:
# Assay in all cases: DAPPL (digital affinity profiling via proximity ligation, sequencing); 10 mM Tris-HCl pH 7.5, 50 mM NaCl, 1 mM DTT, 4% glycerol, room temperature, 30 min; GST-TFs on glutathione beads, 16-mer random dsDNA library, 0.1% formaldehyde crosslink after washing; high values mean tight binding
# Conditions in all cases: protein: recombinant; tags: N-terminal GST; dsDNA, one strand shown
# ELK1 = target: T1, ELK1 (Homo sapiens, UniProt P19419 1-428)
# T1 sequence: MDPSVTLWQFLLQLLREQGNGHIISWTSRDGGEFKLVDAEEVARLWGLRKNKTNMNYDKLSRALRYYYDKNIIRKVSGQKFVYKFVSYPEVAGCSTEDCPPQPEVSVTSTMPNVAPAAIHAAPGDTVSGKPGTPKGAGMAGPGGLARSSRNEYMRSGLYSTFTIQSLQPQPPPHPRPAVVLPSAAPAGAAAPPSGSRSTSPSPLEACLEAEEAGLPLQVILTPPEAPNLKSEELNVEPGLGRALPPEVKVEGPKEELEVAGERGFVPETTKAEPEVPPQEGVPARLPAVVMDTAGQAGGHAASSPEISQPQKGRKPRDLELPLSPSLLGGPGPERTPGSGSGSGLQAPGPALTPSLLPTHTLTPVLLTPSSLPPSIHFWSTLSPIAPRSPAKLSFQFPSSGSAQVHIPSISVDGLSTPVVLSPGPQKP
# Summary of the method: (§1)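 Yeast served to express human transcription factors as GST fusions, which were then captured on glutathione beads and labelled with DNA barcodes. Pooled with a tag-only sample, they were incubated with 200 nmole of a 16-mer random double-stranded DNA library for 30 min at room temperature in Tris/NaCl/DTT/glycerol buffer, washed, crosslinked with 0.1% formaldehyde, ligated by proximity, amplified by PCR and sequenced. Dividing each hexamer's read frequency for a factor by its frequency for the tag-only sample gives the binding signal.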
# GABPA = target: T2, GABPA (Homo sapiens, UniProt Q06546 1-454)
# T2 sequence: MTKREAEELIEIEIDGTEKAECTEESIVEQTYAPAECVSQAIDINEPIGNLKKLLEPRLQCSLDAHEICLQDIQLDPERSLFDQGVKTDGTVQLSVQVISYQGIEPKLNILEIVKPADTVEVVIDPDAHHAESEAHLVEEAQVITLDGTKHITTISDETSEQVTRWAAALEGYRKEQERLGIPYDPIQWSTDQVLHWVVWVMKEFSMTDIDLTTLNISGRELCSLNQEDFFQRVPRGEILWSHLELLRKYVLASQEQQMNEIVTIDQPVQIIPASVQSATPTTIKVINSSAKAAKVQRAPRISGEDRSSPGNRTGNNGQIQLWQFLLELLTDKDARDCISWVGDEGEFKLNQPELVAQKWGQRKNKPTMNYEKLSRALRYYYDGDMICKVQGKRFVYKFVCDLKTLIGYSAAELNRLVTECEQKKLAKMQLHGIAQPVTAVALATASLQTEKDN
# Summary of the method: as §1
# ERG = target: T3, ERG (Homo sapiens, UniProt P11308 1-479)
# T3 sequence: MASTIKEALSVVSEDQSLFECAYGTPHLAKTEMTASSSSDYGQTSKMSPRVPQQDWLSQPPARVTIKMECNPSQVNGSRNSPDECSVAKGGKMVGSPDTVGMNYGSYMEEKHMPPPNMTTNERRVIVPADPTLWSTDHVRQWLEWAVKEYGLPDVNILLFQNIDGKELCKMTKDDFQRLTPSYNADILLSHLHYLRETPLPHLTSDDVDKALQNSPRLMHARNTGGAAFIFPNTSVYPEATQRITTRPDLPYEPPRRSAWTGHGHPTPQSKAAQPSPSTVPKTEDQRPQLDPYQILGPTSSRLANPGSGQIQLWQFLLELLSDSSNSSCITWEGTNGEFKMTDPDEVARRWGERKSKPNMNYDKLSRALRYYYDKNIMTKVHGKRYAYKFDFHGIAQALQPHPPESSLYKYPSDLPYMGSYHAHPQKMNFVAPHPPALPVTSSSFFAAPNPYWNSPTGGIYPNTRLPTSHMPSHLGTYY
# Summary of the method: as §1
# ELF1 = ELF1 (Homo sapiens, UniProt P32519 1-619)
# Sequence of ELF1 (P32519 whole entry): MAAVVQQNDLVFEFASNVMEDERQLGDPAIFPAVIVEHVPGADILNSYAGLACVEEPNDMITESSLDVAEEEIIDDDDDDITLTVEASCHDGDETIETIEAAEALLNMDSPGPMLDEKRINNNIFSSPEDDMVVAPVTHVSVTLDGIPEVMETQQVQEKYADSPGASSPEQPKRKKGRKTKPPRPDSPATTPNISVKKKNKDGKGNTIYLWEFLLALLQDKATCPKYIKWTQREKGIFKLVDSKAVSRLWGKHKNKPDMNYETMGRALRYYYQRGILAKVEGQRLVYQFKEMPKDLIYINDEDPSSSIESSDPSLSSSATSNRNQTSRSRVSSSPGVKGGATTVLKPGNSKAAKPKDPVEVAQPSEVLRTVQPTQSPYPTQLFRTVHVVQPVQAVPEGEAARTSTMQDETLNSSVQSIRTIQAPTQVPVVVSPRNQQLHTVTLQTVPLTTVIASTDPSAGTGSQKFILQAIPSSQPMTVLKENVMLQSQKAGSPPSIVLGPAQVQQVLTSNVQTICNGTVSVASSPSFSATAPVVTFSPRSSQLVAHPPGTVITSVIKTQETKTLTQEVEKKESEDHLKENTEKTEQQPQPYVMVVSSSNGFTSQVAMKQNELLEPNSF
# Summary of the method: as §1
# EHF = target: T4, EHF (Homo sapiens, UniProt Q9NZC4 1-300)
# T4 sequence: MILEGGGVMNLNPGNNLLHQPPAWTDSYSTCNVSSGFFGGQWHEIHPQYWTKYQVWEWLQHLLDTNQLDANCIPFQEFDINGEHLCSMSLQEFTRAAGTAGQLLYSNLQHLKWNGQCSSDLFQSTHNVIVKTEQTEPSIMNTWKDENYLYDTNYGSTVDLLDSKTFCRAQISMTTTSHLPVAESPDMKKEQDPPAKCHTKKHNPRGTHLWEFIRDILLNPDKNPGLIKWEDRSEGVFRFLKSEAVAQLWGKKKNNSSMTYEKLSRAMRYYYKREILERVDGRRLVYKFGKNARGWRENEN
# Summary of the method: as §1
# SPIB = SPIB (Homo sapiens, UniProt Q01892 1-262)
# Sequence of SPIB (Q01892 whole entry): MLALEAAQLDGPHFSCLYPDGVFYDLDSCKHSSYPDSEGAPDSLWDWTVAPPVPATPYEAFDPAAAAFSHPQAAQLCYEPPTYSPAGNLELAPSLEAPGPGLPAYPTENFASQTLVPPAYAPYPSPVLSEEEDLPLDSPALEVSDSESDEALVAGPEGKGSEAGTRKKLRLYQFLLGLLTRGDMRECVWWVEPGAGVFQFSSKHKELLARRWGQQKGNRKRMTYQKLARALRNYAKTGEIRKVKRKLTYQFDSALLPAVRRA
# Summary of the method: as §1
# ETV5 = ETV5 (Homo sapiens, UniProt P41161 1-510)
# Sequence of ETV5 (P41161 whole entry): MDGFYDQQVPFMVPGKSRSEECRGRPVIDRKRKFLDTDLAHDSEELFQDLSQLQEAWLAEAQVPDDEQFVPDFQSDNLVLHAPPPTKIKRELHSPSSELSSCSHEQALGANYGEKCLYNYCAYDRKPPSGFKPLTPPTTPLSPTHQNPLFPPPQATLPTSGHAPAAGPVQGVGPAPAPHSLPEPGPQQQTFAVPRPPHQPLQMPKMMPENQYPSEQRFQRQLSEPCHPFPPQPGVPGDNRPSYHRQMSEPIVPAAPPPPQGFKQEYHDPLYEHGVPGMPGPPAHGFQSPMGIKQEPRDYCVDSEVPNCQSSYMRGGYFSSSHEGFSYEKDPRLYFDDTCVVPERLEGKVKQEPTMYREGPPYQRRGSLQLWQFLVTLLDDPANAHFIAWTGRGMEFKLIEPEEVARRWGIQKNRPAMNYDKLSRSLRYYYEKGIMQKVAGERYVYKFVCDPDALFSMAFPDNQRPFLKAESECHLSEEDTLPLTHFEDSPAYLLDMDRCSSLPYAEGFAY
# Summary of the method: as §1
# ELF4 = ELF4 (Homo sapiens, UniProt Q99607 1-663)
# Sequence of ELF4 (Q99607 whole entry): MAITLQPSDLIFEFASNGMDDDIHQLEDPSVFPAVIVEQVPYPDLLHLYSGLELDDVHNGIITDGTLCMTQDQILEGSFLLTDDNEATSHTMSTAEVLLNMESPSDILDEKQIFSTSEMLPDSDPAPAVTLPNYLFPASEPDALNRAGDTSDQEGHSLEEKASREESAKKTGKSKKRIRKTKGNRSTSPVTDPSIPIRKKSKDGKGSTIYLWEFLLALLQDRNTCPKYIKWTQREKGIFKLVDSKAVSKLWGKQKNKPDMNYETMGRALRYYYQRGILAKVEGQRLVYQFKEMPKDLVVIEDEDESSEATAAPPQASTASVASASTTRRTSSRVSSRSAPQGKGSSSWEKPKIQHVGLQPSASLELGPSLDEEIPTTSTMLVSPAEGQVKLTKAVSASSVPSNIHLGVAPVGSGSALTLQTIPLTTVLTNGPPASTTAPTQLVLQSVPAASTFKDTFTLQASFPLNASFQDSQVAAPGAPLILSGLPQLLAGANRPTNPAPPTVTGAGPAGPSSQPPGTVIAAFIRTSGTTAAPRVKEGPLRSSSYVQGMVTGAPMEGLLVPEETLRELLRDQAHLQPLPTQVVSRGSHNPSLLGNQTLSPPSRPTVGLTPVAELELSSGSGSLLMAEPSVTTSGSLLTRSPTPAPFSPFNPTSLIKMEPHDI
# Summary of the method: as §1
# ELK4 = target: T5, ELK4 (Homo sapiens, UniProt P28324-2 1-405)
# T5 sequence: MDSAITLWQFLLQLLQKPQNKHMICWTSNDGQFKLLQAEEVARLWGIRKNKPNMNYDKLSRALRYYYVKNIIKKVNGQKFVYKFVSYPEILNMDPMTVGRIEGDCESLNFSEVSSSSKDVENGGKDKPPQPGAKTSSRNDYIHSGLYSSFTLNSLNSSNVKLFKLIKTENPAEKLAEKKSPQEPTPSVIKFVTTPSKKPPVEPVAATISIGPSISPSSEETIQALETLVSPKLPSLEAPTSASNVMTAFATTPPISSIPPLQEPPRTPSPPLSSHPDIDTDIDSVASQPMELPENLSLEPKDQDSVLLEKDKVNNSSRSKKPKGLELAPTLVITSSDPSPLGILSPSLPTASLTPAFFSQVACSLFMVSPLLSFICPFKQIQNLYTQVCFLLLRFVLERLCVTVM
# Summary of the method: as §1
# ETV2 = target: T6, ETV2 (Homo sapiens, UniProt O00321 1-342)
# T6 sequence: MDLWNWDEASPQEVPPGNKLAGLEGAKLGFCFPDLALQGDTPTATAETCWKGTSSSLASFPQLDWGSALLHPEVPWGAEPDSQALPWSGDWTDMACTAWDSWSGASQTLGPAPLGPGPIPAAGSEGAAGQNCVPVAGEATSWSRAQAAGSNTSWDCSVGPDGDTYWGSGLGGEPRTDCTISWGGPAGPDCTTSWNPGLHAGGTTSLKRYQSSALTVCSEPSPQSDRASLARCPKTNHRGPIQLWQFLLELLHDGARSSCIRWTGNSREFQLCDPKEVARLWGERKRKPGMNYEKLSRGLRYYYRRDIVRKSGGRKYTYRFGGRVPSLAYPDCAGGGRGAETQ
# Summary of the method: as §1
# ELF3 = target: T7, ELF3 (Homo sapiens, UniProt P78545 1-371)
# T7 sequence: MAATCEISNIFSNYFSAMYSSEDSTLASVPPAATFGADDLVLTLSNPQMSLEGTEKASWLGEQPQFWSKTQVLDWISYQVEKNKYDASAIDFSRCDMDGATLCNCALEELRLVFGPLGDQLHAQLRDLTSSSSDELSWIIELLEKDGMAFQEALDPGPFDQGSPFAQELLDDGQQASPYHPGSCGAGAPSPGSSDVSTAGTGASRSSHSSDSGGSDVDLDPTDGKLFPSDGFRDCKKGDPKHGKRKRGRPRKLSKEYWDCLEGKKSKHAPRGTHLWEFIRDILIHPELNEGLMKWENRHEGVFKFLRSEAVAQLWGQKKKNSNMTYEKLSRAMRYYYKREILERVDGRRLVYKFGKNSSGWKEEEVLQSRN
# Summary of the method: as §1
# ETV1 = ETV1 (Homo sapiens, UniProt P50549 1-477)
# Sequence of ETV1 (P50549 whole entry): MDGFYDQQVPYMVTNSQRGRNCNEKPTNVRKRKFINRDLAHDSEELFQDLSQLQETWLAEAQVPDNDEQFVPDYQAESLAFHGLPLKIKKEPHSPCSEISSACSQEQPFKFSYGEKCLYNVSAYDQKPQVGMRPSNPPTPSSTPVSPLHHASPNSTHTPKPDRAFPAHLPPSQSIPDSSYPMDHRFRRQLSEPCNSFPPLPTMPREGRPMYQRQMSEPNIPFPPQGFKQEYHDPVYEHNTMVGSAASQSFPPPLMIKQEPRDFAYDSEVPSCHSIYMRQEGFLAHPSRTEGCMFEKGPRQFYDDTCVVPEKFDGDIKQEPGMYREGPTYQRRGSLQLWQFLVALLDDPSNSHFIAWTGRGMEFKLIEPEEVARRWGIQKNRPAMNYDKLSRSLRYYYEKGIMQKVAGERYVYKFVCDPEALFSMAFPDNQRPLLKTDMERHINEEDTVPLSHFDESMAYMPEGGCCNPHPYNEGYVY
# Summary of the method: as §1
# ERF = target: T8, ERF (Homo sapiens, UniProt P50548 1-548)
# T8 sequence: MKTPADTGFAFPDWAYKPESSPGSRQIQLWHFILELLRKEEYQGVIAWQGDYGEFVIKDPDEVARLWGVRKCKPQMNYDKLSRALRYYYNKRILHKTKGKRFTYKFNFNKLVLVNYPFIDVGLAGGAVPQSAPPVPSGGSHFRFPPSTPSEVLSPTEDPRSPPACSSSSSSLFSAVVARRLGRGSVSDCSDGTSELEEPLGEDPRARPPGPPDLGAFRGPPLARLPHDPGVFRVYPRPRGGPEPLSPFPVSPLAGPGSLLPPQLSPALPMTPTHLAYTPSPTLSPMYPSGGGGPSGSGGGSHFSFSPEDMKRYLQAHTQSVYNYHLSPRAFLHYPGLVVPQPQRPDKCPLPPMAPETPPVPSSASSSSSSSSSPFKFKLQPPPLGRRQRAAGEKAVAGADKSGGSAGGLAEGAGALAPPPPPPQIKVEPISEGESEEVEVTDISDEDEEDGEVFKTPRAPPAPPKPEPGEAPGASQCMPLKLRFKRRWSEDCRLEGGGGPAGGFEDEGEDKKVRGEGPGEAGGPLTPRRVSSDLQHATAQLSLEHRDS
# Summary of the method: as §1
# ETV3L = target: T9, ETV3L (Homo sapiens, UniProt Q6ZN32 1-361)
# T9 sequence: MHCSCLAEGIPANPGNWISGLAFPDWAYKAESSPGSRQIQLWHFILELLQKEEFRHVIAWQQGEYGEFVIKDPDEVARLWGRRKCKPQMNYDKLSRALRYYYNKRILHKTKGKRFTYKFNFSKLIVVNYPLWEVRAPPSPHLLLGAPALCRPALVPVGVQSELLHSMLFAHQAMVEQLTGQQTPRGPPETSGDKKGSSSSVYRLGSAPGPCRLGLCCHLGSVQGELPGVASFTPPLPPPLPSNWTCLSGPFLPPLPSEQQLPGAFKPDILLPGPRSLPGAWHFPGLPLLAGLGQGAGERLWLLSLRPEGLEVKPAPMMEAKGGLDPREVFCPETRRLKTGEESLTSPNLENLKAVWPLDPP
# Summary of the method: as §1
# ETV7 = target: T10, ETV7 (Homo sapiens, UniProt Q9Y603 1-341)
# T10 sequence: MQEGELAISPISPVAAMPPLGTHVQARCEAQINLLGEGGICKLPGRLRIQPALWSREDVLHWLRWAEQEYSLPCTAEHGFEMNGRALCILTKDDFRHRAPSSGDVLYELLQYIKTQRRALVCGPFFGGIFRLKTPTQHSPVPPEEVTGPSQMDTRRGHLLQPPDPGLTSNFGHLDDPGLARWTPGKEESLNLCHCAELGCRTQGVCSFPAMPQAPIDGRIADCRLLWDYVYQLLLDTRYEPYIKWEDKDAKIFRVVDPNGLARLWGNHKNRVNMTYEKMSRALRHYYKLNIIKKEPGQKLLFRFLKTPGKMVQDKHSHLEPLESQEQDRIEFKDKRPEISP
# Summary of the method: as §1
# ETV3 = target: T11, ETV3 (Homo sapiens, UniProt P41162-2 1-143)
# T11 sequence: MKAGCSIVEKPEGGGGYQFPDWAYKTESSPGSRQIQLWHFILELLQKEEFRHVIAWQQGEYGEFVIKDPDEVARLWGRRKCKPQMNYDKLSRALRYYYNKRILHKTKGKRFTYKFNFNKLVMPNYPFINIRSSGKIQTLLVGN
# Summary of the method: as §1
# ETV6 = ETV6 (Homo sapiens, UniProt P41212 1-452)
# Sequence of ETV6 (P41212 whole entry): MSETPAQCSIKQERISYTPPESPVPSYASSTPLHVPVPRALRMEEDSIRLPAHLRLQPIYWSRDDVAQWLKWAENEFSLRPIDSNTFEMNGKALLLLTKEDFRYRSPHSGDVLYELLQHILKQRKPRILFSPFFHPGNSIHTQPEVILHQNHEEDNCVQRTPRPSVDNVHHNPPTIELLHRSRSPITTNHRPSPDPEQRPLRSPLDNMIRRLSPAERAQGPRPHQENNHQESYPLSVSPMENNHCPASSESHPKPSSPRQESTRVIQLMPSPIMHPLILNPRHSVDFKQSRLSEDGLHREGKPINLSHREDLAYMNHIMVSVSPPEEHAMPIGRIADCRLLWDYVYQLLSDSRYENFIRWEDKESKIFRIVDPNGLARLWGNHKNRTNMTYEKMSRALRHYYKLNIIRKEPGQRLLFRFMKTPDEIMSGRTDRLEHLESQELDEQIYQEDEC
# Summary of the method: as §1
sequence,measurement,setting,value
CGTAGC,binding signal,ELK1,"1.07 fold enrichment (6-mer frequency, TF over GST control)"
same,binding signal,GABPA,"1.08 fold enrichment (6-mer frequency, TF over GST control)"
same,binding signal,ERG,"1.04 fold enrichment (6-mer frequency, TF over GST control)"
same,binding signal,ELF1,"1.1 fold enrichment (6-mer frequency, TF over GST control)"
same,binding signal,EHF,"1.05 fold enrichment (6-mer frequency, TF over GST control)"
same,binding signal,SPIB,"1.07 fold enrichment (6-mer frequency, TF over GST control)"
same,binding signal,ETV5,"1.08 fold enrichment (6-mer frequency, TF over GST control)"
same,binding signal,ELF4,"1.07 fold enrichment (6-mer frequency, TF over GST control)"
same,binding signal,ELK4,"1.23 fold enrichment (6-mer frequency, TF over GST control)"
same,binding signal,ETV2,"1.03 fold enrichment (6-mer frequency, TF over GST control)"
same,binding signal,ELF3,"1.12 fold enrichment (6-mer frequency, TF over GST control)"
same,binding signal,ETV1,"1.15 fold enrichment (6-mer frequency, TF over GST control)"
same,binding signal,ERF,"1.03 fold enrichment (6-mer frequency, TF over GST control)"
same,binding signal,ETV3L,"1.09 fold enrichment (6-mer frequency, TF over GST control)"
same,binding signal,ETV7,"1.09 fold enrichment (6-mer frequency, TF over GST control)"
same,binding signal,ETV3,"1.04 fold enrichment (6-mer frequency, TF over GST control)"
same,binding signal,ETV6,"1.1 fold enrichment (6-mer frequency, TF over GST control)"
